The text below walks through data of PubChem BioAssay.

Results filed as inconclusive are left out. For part of these data: Results with a measured potency or affinity are listed apart. Calls of active or inactive are those of the source. Unless noted, no rule for the calls is given here.

The term remaining activity denotes the signal under treatment as a percentage of the control signal. Usually AC50 stands for the concentration giving half of the maximal activity seen. Usually IC50 stands for the concentration that gives 50% inhibition.

A short description of experiment [1]: viability loss in pontine glioma line – cell-based, SU-DIPG-XXV, MIPE5.0, CellTiter-Glo, qHTS, dose response (AID 1347065; cut-off not given, nearly all actives have AC50 up to about 26 µM;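 also: cells exposed to compound for 48 hours before ATP readout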). As to conditions: CellTiter-Glo ATP luminescence.
Experiment [2] can be described thus: JHH-DIPG-1 glioma cell viability, MIPE5.0 library, CellTiter-Glo luminescence, qHTS (AID 1347067; cut-off not given, nearly all actives have AC50 up to about 26 µM;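 also: cells exposed to compound for 48 hours before readout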). The following applies: JHH-DIPG-1 glioma viability, CellTiter-Glo ATP luminescence. A general note: In ATP-based viability assays light output follows the ATP content of the culture.
Experiment [3] can be described thus: SU-DIPG-XXV glioma cell viability, MIPE5.0 library, qHTS (AID 1347068; cut-off not given, nearly all actives have IC50 up to about 30 µM;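 as to IC50: cells exposed to compound for 48 hours before viability readout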). A general note: qHTS replaces the single test concentration by a dilution series.
Experiment [4] can be described thus: SU-DIPG-VI glioma cell viability, MIPE4.0 library, CellTiter-Glo luminescence, qHTS (AID 1347066; cut-off not given, nearly all actives have AC50 up to about 30 µM;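 also: cells exposed to compound for 48 hours before readout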). The following applies: CellTiter-Glo ATP luminescence.
Experiment [5] concerns the target Mitogen-activated protein kinase 7 (Homo sapiens) (UniProt Q13164). Description: ERK5 transactivation activators in reporter cells, primary screen, cell-based, HTS (AID 1508626;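 active = luciferase signal above three times the same-plate solvent-only control wells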;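 also: luciferase driven by Gal4-ERK5 fusion binding five Gal4 sites before minimal TATA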). As to conditions: HeLa Gal4-ERK5 transactivation, 18 h, at 5 µM, stronger effect = higher value.
Experiment [6] in a line: circadian clock period modulators, cell-based, LOPAC library, luminescence reporter (AID 2774).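 Also: values are relative to mean of DMSO wells on each plate.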 As to conditions: circadian reporter cells, at 7 µM, actives lie on both sides.
Experiment [7] has as its system Aerobactin synthetase IucA (Klebsiella pneumoniae hvKP1). Description: Biochemical IucA enzyme inhibition primary screen of the Spectrum library (AID 1346200).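 Also: 100% = wells without compound and 0% = wells lacking enzyme.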 The following applies: malachite green pyrophosphate, A620, at 8 µM, stronger effect = lower value.
Experiment [8] can be described thus: rescue of polyQ-huntingtin neuronal dysfunction in worms, whole organism, C. elegans mechanosensory neurons, N-terminal huntingtin (AID 1599). As to conditions: touch response, stronger effect = higher value.
Experiment [9] is described as follows: inhibitors of mitochondrial cytochrome c release, biochemical, purified mitochondria (AID 1603).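 Also: mouse liver mitochondria challenged with calcium chloride; signal normalized to the plate average as 100%.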 The following applies: stronger effect = lower value.
Experiment [10] can be described thus: inhibitors of polyQ protein aggregation (AID 1604). As to conditions: polyglutamine-induced protein aggregation inhibition assay; stronger effect = higher value; tested at 2.5 µM.
Experiment [11] in a line: enhancers of glutamate uptake in motor neurons, MN-1 cell line (AID 1612).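 Also: tested at 1 µM final; 0% = mean of DMSO vehicle wells on each plate; positive means more glutamate uptake than control and negative means less.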 As to conditions: MN-1 motor neuron cells, stronger effect = higher value.
A short description of experiment [12]: suppressors of polyglutamine aggregation in yeast, 75Q-TubH (AID 1616). As to conditions: S. cerevisiae 75Q-TubH polyglutamine aggregation suppression; stronger effect = higher value.
Experiment [13] is described as follows: inhibitors of Cryptococcus chitosan production, flow cytometry, Cibacron Brilliant Red staining (AID 1347148).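 Also: compound exposure lasted three days at 37 degrees C.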 As to conditions: Cryptococcus neoformans chitosan, stronger effect = lower value; at 10 µM unless noted. On the technique in general: A flow cytometer gives signals particle by particle.
Experiment [14] in a line: growth inhibition of DIPG glioma cells, dose response, cell-based, SU-DIPG-XVII, MIPE5.0, CellTiter-Glo, qHTS (AID 1347060; cut-off not given, nearly all actives have AC50 up to about 26 µM;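 as to AC50: cells exposed to compound for 48 hours before viability readout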). As to conditions: SU-DIPG-XVII viability, CellTiter-Glo ATP luminescence.
The nature of experiment [15]: growth inhibition of DIPG glioma cells, dose response, cell-based, SU-DIPG-XIII, MIPE5.0, CellTiter-Glo, qHTS (AID 1347064; cut-off not given, nearly all actives have AC50 up to about 23 µM). The following applies: SU-DIPG-XIII viability, CellTiter-Glo ATP luminescence.
Experiment [16] is described as follows: reducers of polyQ inclusions in PC12 cells, cell-based, NGF-treated PC12, GFPQ80 (AID 1614).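 Also: lower means fewer inclusions and 0 means no inclusions at all.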 As to conditions: PC12 NGF-treated GFP-polyQ80 inclusion reduction.
Experiment [17] deals with Aerobactin synthetase IucA (Klebsiella pneumoniae, hypervirulent). Description: IucA enzyme inhibition, biochemical, LOPAC library, absorbance readout (AID 1346212).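 Also: 100% = no compound wells and 0% = no enzyme wells.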 The following applies: IucA enzyme assay, absorbance (OD) readout; stronger effect = lower value;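 tested at 8 µM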.
The target in experiment [18] is ATP-dependent translocase ABCB1 (Homo sapiens) (UniProt P08183). Description: MDR1 (ABCB1) efflux transporter inhibition, cell-based (AID 377; in the data active = fluorescence slope change above about 50%). The following applies: MDR1-expressing cells, fluorescent substrate accumulation slope; stronger effect = higher value; concentration not given here.
ATP-dependent translocase ABCB1 (Homo sapiens), sequence (P08183 whole entry, looked up): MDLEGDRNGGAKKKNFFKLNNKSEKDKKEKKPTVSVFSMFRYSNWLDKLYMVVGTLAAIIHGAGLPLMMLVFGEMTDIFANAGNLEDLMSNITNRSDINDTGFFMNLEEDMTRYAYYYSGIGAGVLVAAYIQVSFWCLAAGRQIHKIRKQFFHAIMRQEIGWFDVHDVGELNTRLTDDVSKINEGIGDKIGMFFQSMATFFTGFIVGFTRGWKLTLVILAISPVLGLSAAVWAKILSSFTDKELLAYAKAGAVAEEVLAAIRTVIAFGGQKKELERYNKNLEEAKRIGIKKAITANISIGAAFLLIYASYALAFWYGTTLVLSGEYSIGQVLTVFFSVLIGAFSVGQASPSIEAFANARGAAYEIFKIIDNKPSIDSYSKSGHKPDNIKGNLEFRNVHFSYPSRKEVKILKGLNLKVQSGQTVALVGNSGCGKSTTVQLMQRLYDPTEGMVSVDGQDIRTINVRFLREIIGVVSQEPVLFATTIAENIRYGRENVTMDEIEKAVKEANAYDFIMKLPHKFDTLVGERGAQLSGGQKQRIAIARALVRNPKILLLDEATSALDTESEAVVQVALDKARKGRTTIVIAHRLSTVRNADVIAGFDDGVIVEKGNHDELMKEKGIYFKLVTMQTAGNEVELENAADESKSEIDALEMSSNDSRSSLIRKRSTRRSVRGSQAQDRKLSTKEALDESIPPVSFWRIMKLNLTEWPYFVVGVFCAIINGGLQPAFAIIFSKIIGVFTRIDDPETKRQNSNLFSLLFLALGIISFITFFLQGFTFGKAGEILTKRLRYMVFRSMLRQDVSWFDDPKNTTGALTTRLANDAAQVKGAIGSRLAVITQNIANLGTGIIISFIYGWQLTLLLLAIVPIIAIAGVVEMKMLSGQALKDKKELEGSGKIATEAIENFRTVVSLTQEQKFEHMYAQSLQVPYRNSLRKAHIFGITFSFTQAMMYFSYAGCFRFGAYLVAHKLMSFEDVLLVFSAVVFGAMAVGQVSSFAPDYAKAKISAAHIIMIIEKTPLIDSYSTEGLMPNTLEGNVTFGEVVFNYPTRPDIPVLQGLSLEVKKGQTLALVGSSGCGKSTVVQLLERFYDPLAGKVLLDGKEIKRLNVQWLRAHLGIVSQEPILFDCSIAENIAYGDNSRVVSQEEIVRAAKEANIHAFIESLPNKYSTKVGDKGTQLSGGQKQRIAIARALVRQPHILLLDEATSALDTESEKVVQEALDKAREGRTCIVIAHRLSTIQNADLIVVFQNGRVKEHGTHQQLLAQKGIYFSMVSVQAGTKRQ
Experiment [19] in a line: hESC survival regulators, cell-based (AID 493140).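 Also: cells exposed to compounds for four days before counting.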 The following applies: human embryonic stem cell survival screen; stronger effect = higher value.

Mitogen-activated protein kinase 7 (Homo sapiens), sequence (Q13164 whole entry, looked up, the tested form may be a part): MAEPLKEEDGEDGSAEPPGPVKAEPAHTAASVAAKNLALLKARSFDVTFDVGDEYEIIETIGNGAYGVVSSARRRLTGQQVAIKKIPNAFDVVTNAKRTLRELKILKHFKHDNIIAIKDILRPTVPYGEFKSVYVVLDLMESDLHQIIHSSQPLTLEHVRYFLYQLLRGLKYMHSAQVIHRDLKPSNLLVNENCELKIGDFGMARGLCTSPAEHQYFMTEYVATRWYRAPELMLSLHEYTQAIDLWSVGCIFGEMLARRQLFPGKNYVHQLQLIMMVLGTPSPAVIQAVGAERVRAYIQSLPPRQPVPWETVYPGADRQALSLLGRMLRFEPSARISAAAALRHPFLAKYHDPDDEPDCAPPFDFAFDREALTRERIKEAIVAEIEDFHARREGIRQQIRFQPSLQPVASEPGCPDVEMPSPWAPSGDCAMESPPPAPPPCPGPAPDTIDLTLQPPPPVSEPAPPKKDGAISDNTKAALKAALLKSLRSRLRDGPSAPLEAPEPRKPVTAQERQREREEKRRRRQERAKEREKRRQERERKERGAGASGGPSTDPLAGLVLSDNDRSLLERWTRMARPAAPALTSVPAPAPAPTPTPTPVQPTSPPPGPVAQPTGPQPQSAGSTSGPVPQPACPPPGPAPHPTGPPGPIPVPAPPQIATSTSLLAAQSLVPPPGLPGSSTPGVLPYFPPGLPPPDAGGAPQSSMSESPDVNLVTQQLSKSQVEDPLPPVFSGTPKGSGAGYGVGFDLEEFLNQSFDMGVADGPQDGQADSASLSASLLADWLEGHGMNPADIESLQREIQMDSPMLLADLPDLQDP

With `CC(O)(CS(=O)(=O)c1ccc(F)cc1)C(=O)Nc1ccc(C#N)c(C(F)(F)F)c1` (stereo not drawn), the compound was classed as inactive in experiment [1], in [2] and in experiment [3].
For the compound `CCOC(=O)c1cncn1[C@H](C)c1ccccc1`, the compound was called inactive in experiment [4]. Also, the luciferase signal in experiment [5] was 52 AU (inactive).
In the case of `Oc1cc2c(cc1O)[C@H]1c3ccccc3CN[C@@H]1CC2`, the period change in [6] was -0.1 h (inactive).
For `Cc1ccc(-c2nc3ccc(C)cn3c2CC(=O)N(C)C)cc1`, the activity remaining in experiment [7] was 101% (inactive). Moreover, the luciferase signal in experiment [5] was 44 AU (inactive).
`CC[C@@H]1/C=C/C=C/C[C@H](C)[C@@H](O)[C@](C)(O)C(=O)[C@H](C)[C@@H](O)[C@H](C)C(=O)[C@H](C)[C@@H](O)[C@H](C)/C=C/C(=O)O[C@H]2[C@@H](C)[C@@H](CC1)O[C@@]1(CC[C@@H](C)[C@@H](C[C@H](C)O)O1)[C@@H]2C` returned a rescue above control in experiment [8] of -7.82. Besides, in [9], the cytochrome c release ratio was found to be 1.21. For the same compound, the inhibition of aggregation in experiment [10] was -10.6%. The glutamate uptake change in [11] is 5.74%. Further, in [12], the aggregation suppression score was 0.0317. Further, the fold fluorescence in experiment [13] is 5.62 [at 63.2 µM] (inactive).
For `CC[C@@H](C(N)=O)N1CCCC1=O`, the compound was called inactive in experiment [14], in experiment [15], in experiment [4] and in experiment [3].
As to `CN1C(=O)CN=C(c2ccccc2)c2cc(Cl)ccc21`, in experiment [8], the rescue above control is 0.67. Further, in experiment [9], the cytochrome c release ratio was 0.88. In experiment [10], the inhibition of aggregation is 26.5%. Moreover, the glutamate uptake change in [11] was -26.8%. Further, the inclusion score in [16] came out at 2. This compound also returned an aggregation suppression score in experiment [12] of 0.718.
For `C[N+]1(C)CCN(c2ccccc2)CC1`, the period change in experiment [6] was -0.125 h (inactive). In addition, in [17], the remaining activity is 113% (inactive).
With `COC(=O)N1CCN(C(=O)Cc2ccc(Cl)c(Cl)c2)C(CN2CCCC2)C1` (stereo not drawn), in experiment [6], the period change is -0.045 h (inactive). In [17], the remaining activity is 101% (inactive).
For the compound `CC(C)[C@]12O[C@H]1[C@@H]1O[C@]13[C@]1(O[C@H]1C[C@H]1C4=C(CC[C@@]13C)C(=O)OC4)[C@@H]2O`, the figures for the AC50 in experiment [14], in [1] and in experiment [2] were 186 nM (active), 209 nM (active) and 83.3 nM (active), respectively. The IC50 in experiment [3] was 186 nM (active). Moreover, the fold fluorescence in experiment [13] was 4.23 [at 138.7 µM] (inactive).
With `C[C@]12CCC(=O)C=C1CC[C@@H]1[C@@H]2CC[C@@]2(C)[C@H]1CC[C@]2(C)O`, the compound was called inactive in experiment [4].
In turn, `O=C1Nc2ccc(Cl)cc2C(c2ccccc2Cl)=NC1O` (stereo not drawn) had a rescue above control in experiment [8] of -10.3. In addition, in experiment [9], the cytochrome c release ratio worked out at 1.2. The inhibition of aggregation in [10] was determined as 21.1%. Besides, the glutamate uptake change in experiment [11] was -7.53%. Moreover, in experiment [12], the aggregation suppression score came to 0.626.
For the compound `COc1ccc2c(c1)C13CCCC[C@@H]1C(C2)N(C)CC3` (stereo partly drawn), the fluorescence slope change in experiment [18] was 14.1% (inactive). Besides, the survival in experiment [19] was 5.75 (inactive). Further, in experiment [17], the remaining activity is 108% (inactive).
In experiment [8], `CN=C1CN(O)C(c2ccccc2)=c2cc(Cl)ccc2=N1` came in with a rescue above control of -9.17. Further, the cytochrome c release ratio in experiment [9] stood at 1.33. Further, the inhibition of aggregation in experiment [10] was determined as 32%. The glutamate uptake change in experiment [11] is -4.65%. For the same compound, the inclusion score in experiment [16] was found to be 2. Moreover, in experiment [12], the aggregation suppression score is 1.55.
